The values below come from the supplement of paper PMC10681739.
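Note: Full-length recombinant human ETS1 or RUNX1 bound to double-stranded 36-bp genomic probes on microarrays, detected by protein-specific primary antibody and Alexa488 secondary, spot fluorescence as median of four replicate spots.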

Sequence of RUNX1 (Q01196 whole entry): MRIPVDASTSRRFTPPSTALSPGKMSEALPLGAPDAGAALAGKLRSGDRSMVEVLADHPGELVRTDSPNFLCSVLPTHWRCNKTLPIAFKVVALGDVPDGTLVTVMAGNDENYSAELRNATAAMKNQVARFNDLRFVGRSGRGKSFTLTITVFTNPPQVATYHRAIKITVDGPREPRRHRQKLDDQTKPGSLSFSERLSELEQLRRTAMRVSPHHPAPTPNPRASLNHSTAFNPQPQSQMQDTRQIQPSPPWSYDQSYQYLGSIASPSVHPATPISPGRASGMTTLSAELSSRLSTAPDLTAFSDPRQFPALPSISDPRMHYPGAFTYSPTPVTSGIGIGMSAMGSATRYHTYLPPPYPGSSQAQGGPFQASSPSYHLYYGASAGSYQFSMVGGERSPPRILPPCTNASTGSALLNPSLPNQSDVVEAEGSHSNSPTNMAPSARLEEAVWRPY

The target in the assay is RUNX1 (UniProt Q01196). Nature of the assay: RUNX1 binding intensity (PBM fluorescence) in presence of ETS1, normalised to RUNX1-only experiment (arbitrary fluorescence units); higher = stronger binding. Particulars: RUNX1 concentration 2 nM; ETS1 concentration 25 nM. How it is done:
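Cooperative gcPBM on 36-bp genomic probes with neighbouring ETS1 and RUNX1 sites. Recombinant human RUNX1 (2 nM) was incubated alone or with ETS1 (25 nM) and detected with anti-RUNX1 antibody plus Alexa488 secondary. Values are medians over 4 replicate spots; the RUNX1+ETS1 data were normalised to the RUNX1-only data. The probes sit in constant array flanks that are not printed.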
Regarding CCGCTGACATCCGCTTGGCCTGCGGCTTCTTTCTGT, the RUNX1 binding intensity amounted to 2740.

GCGAGAGGGAGGAAGTGACTCACCAACCACAACAAA: the RUNX1 binding intensity worked out at 1220.

Take ACACAAACAGGAAGTGTTTGTGGTCCCTGCCTTTAG: the RUNX1 binding intensity turned out to be 1590.

On to GCAGAGAGGAGGGGATGTGGTTTCACAGCTTGCTCC, for which the RUNX1 binding intensity was determined as 937.

TACAGCCAGGAAATGGGGAGGGTGCTGCGGGCGGCA: the RUNX1 binding intensity worked out at 917.

In the case of CTCATTGACAGGAAGTCTAACCACAGGCTTAGGCCC, the RUNX1 binding intensity came out at 6750.

In the case of ATAGACCCAGCCCGTCCGGTAACCGCGCTCCTCGAT, the RUNX1 binding intensity was found to be 913.

Consider GATGAAAGAGGAAGTTCTCAAACCACCTTGCCAGTG, for which the RUNX1 binding intensity worked out at 1110.

As to CAAGGCACCAACGGATGTGGTATCTGGTGAGGGCTT, the RUNX1 binding intensity was 2430.

As for TACTAGTTTGGGGCATCCTGTGGTATAGGGGAAGCA, the RUNX1 binding intensity worked out at 1080.

As for GGCCAGGCAGGAAGTCCCGCGCCACAAGCGGCCGTC, the RUNX1 binding intensity was found to be 1230.

Take ACAACCCGGAAGTTGGCGCAGCGCGGTTGCCAATGG: the RUNX1 binding intensity was 1300.

On to GTCACCATTTCCGGGCCTCCGCGGTGTCCCCACCCC, for which the RUNX1 binding intensity was found to be 2900.

As for TCCTTTTCCGGTGGCGGCGCCGCGCGGTGAGGTTGT, the RUNX1 binding intensity stood at 1880.

For the sequence CCGCGCACCCGGAACTACCTCCCGACCCGCATCCCC, the RUNX1 binding intensity turned out to be 1440.

Regarding GCGCGGACAGAGAAAGGATGTGGTATAGCAGAAAGT, the RUNX1 binding intensity was determined as 884.

Turning to CGGCTAGGAAATAAAGAGCCTTCTCTCCGCGGTAGG, the RUNX1 binding intensity was found to be 2200.

As to GCTCTGGGTCACACAGGATGTGGTTTTTGAAGTTTG, the RUNX1 binding intensity is 10400.

For TCTAAATCACTTCCTGTTACAGAAACCACAGGCCTG, the RUNX1 binding intensity is 4430.

On to GGCTGGCCTAGGAACTTCCGCCACAAGTCCCGCCCC, for which the RUNX1 binding intensity is 1390.

On to TACATAGGCGGAAGTGGCCTGCGGGCGCCGGAGTTG, for which the RUNX1 binding intensity turned out to be 1710.

Take ACAGGAAGTGTCTCTATAGAAACCAAACCACAGAAA: the RUNX1 binding intensity is 949.

CAGTGGCAGGAAGAGGTCAGAAACCACTCGTGGTGG: the RUNX1 binding intensity is 1100.

TGGGCAAGATATCCTGGAAGTGGTTAAAAAAAATTA: the RUNX1 binding intensity was determined as 1060.

For the sequence GGACACAGGCTTCCGCGTTACCGACACCGCGTGGGG, the RUNX1 binding intensity was 934.

As to CCAGCTACACAGGATGCTGCGGTGGGCGGAATGCTC, the RUNX1 binding intensity was found to be 1970.

As for GCAGGGGCCCATTTCCTGCCACAAGCCCACACAGGA, the RUNX1 binding intensity amounted to 1750.

Regarding GCAGGGACCGGAAGTCCATGGCTCTGCCGCAACCCT, the RUNX1 binding intensity was determined as 1250.

As to CGGCATCTGACAGGATGTGGGCAGGGAGAGAGAGAC, the RUNX1 binding intensity is 4210.

In the case of AGCTTCCGAGTCTGTTGTGGAGTGGGAACCGCGACT, the RUNX1 binding intensity was found to be 1020.

In the case of AGCTGCATTTCCGGGCAGGCAATGAAACCACAGAGT, the RUNX1 binding intensity is 2370.

With TGGGGACAGGAAATGTTTACTGCCTGTGGCTTGCTG, the RUNX1 binding intensity is 981.

As for AGAAAAGGAAATGGTGGGCTGCACACCACAGCTCAC, the RUNX1 binding intensity turned out to be 1130.

For the sequence GTGGCTATGGGAAGTGGGGTGCGGTTTCTGCCGGGG, the RUNX1 binding intensity worked out at 1670.

For the sequence GAGTACAGGAAATGCAAAGTAAAACCACAGTGAGAT, the RUNX1 binding intensity stood at 1850.

Consider AGCTCTGCCAGGAAGTGAGAACCACAGGCCTCCCCT, for which the RUNX1 binding intensity was 1350.

As for ACAGAGAAGCTTCCTATTGTGGGATTCACCACCACC, the RUNX1 binding intensity stood at 942.

As for TCATAAGGAAGTGGAGTGTAGTAACCACAGGCCCCG, the RUNX1 binding intensity is 1340.

Take TTACGACACTTCCGGCGACGCCCCGCAGCCTTCACC: the RUNX1 binding intensity was determined as 1880.

GGGTTGGGTGCCGGATGCGGTGAGTGAGGTTCTCAT: the RUNX1 binding intensity was 4260.
